# Records with an inconclusive call do not appear. Activity calls are given as the source filed them. Rule for the calls, unless noted: active = hit-call score of the fitted dose curve at least 0.9, where 1 is the maximum; inactive = score below 0.9.
# Legend:
# [1] = CCTE_Shafer_MEA_dev_firing_rate_mean: CCTE's Neural Network Formation Assay for Mean Firing Rate, Shafer Lab (AID 2284031);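 note: curve fitted for loss of firing so AC50 reflects decreased mean firing rate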
# Procedure, shortened: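 Rat primary cortical neurons were seeded on multielectrode arrays and treated from plating through day 12, with redosing at each feed. Spontaneous spiking was recorded four times; mean firing rate AUC was fitted downward against DMSO.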
# [2] = CCTE_Shafer_MEA_dev_per_burst_spike_percent: CCTE's Neural Network Formation Assay for Percent of Spikes in a Burst, Shafer Lab (AID 2284032);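 note: fitted as a decrease in burst spike percentage below DMSO baseline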
# Procedure, shortened: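 Rat primary cortical neurons on 16-electrode MEA wells, dosed from plating day 0 for 12 days with renewal on DIV 5 and 9; spikes-in-bursts percentage averaged over bursting electrodes, collapsed as AUC across days 5, 7, 9, 12; loss direction versus DMSO.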
# [3] = CCTE_Shafer_MEA_dev_active_electrodes_number: CCTE's Neural Network Formation Assay for Number of Active Electrodes, Shafer Lab (AID 2284040; active = hit-call score of the fitted dose curve at least 0.9, where 1 is the maximum;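 note: potency for loss of active electrodes versus DMSO so lower counts are hits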)
# Procedure, shortened: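 Primary rat cortical neurons on 16-electrode MEA wells, exposed from day 0 through day 12 with compound renewed at DIV 5 and 9 feeds. Active electrodes (mean firing ≥5 spikes/min) counted at DIV 5, 7, 9, 12; trapezoidal AUC across days, loss-of-signal versus DMSO.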
# [4] = CCTE_Shafer_MEA_dev_burst_rate: CCTE's Neural Network Formation Assay for Burst Rate, Shafer Lab (AID 2284042);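 note: potency for loss of burst rate below DMSO control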
# Procedure, shortened: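 Rat primary cortical cultures on PEI/laminin MEA; compound from plating, re-dosed at DIV 5, 9 media change. Single-electrode bursts/recording length, well mean of active electrodes; AUC over DIV 5–12 recordings; loss-of-signal vs DMSO.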
# [5] = CCTE_Shafer_MEA_dev_bursting_electrodes_number: CCTE's Neural Network Formation Assay for Number of Bursting Electrodes, Shafer Lab (AID 2284043; active = hit-call score of the fitted dose curve at least 0.9, where 1 is the maximum;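 note: potency is for loss of bursting electrodes relative to DMSO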)
# Procedure, shortened: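 Primary rat cortical neurons plated on 16-electrode MEA wells, exposed from day 0 with compound renewed at DIV 5 and 9. Electrodes bursting ≥1 burst per 2 min counted on days 5, 7, 9 and 12; trapezoidal AUC across days, fitted for loss versus DMSO.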
# [6] = CCTE_Shafer_MEA_dev_per_burst_interspike_interval: CCTE's Neural Network Formation Assay for Burst Interspike Interval, Shafer Lab (AID 2284044);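 note: mean spike spacing inside bursts as AUC over recordings on days 5 7 9 12; potency for a decrease of within-burst interspike interval below DMSO level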
# Procedure, shortened: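 Spontaneous activity of maturing rat cortical networks is recorded on DIV 5, 7, 9 and 12 under chronic compound exposure beginning at plating. Endpoint: burst interspike interval well-mean, collapsed into trapezoidal AUC and fitted in the negative direction relative to DMSO.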
# [7] = CCTE_Shafer_MEA_dev_burst_duration_mean: CCTE's Neural Network Formation Assay for Mean Burst Duration, Shafer Lab (AID 2284045)
# Procedure, shortened: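 Primary rat cortical neurons on 48-well 16-electrode MEA plates, exposed from day 0 with renewal at DIV 5 and 9; spontaneous activity recorded on days 5, 7, 9, 12. Well-mean burst duration across bursting electrodes, collapsed as trapezoidal AUC; DMSO baseline.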
# [8] = CCTE_Shafer_MEA_dev_interburst_interval_mean: CCTE's Neural Network Formation Assay for Mean Interburst Interval, Shafer Lab (AID 2284046);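 note: well-mean interburst interval of bursting electrodes as AUC over four recording days; curve fitted for decrease in interburst interval relative to DMSO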
# Procedure, shortened: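 Rat cortical neurons, 1.5 x 10^5 cells/well, 48-well MEA; compound from day 0 through DIV 12, media and treatment renewed DIV 5/9. Recordings DIV 5, 7, 9, 12; well-mean interburst interval → trapezoidal AUC, loss direction vs DMSO.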
# [9] = CCTE_Shafer_MEA_dev_inter_network_spike_interval_mean: CCTE's Neural Network Formation Assay for Mean Inter-network Spike Interval, Shafer Lab (AID 2284047)
# Procedure, shortened: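 Primary rat cortical neurons on PEI-coated 48-well MEAs (16 electrodes/well) were exposed from plating day 0 to DIV 12, with dosing renewed at DIV 5 and 9. Recordings at DIV 5, 7, 9, 12 were collapsed by trapezoidal AUC, loss-of-signal fit vs DMSO.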
# [10] = CCTE_Shafer_MEA_dev_network_spike_number: CCTE's Neural Network Formation Assay for Number of Network Spikes, Shafer Lab (AID 2284048);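 note: fit as a loss of signal meaning fewer network spikes than DMSO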
# Procedure, shortened: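 Primary rat cortical neurons on PEI/laminin 48-well MEA plates, dosed from plating day 0 for 12 days, renewed at DIV 5 and 9. Network spike counts recorded DIV 5, 7, 9, 12, collapsed as trapezoidal AUC; DMSO baseline.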
# [11] = CCTE_Shafer_MEA_dev_network_spike_peak: CCTE's Neural Network Formation Assay for Mean Number of Electrodes in Network Spike, Shafer Lab (AID 2284049);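 note: fitted for loss of signal meaning fewer electrodes in network spikes than DMSO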
# Procedure, shortened: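 Network-spike peak electrode count from recordings on days 5, 7, 9 and 12 was combined as trapezoidal area under the curve. Rat cortical cultures were treated continuously from plating, with compound renewed at each feed (DIV 5, 9); fits versus DMSO.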
# [12] = CCTE_Shafer_MEA_dev_spike_duration_mean: CCTE's Neural Network Formation Assay for Mean Spike Duration, Shafer Lab (AID 2284051);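 note: mean network spike duration pooled as area under curve over DIV 5 to 12 recordings; potency for a decrease in mean network spike duration versus DMSO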
# Procedure, shortened: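 Rat cortical primary cultures, 48-well MEA (16 electrodes/well); compound from plating, renewed DIV 5, 9. Network spike duration (AxIS adaptive detector) recorded DIV 5/7/9/12, combined as trapezoidal AUC; loss direction vs DMSO.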
# [13] = CCTE_Shafer_MEA_dev_network_spike_duration_std: CCTE's Neural Network Formation Assay for Standard Deviation of Network Spike Duration, Shafer Lab (AID 2284052);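 note: area under curve of spike duration SD across recording days 5 to 12; hits are decreases in network spike duration SD versus DMSO vehicle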
# Procedure, shortened: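 Rat cortical cultures, 1.5 x 10^5 cells/well, exposed continuously from plating to DIV 12 with media/compound renewal at DIV 5, 9. Spontaneous activity recorded DIV 5/7/9/12, AxIS adaptive spike detector; AUC across days; negative direction vs DMSO.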
# [14] = CCTE_Shafer_MEA_dev_per_network_spike_spike_number_mean: CCTE's Neural Network Formation Assay for Mean Number of Spikes in a Network Spike, Shafer Lab (AID 2284053);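 note: fitted as decrease in spikes per network spike relative to DMSO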
# Procedure, shortened: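 Rat cortical primary cultures on 48-well MEA; compound from day 0, re-dosed with full media change DIV 5, 9. Recorded DIV 5, 7, 9, 12; spikes in 0.05 s window at network-spike peak ÷ total network spikes; AUC; loss vs DMSO.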
# [15] = CCTE_Shafer_MEA_dev_per_network_spike_spike_percent: CCTE's Neural Network Formation Assay for Percent of Spikes in a Network Spike, Shafer Lab (AID 2284054)
# Procedure, shortened: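 Rat primary cortical neurons were grown on 48-well MEA plates (16 electrodes/well), exposed from plating day 0 through day 12, with treatment renewed on DIV 5 and 9. Percent of spikes within 0.05 s network-spike peaks was measured, summarised as AUC across days 5, 7, 9, 12.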
# [16] = CCTE_Shafer_MEA_dev_LDH: CCTE's Lactate Dehydrogenase Assay for Cytotoxicity in the Neural Network Formation Assay, Shafer Lab (AID 2284068; active = hit-call score of the fitted dose curve at least 0.9, where 1 is the maximum;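 note: exposure for twelve days from plating with re-dosing on DIV 5 and 9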)
# Procedure, shortened: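 Rat cortical primary neurons, MEA culture; dosing day 0–12, full medium plus compound exchange DIV 5, 9. Read-out: LDH enzyme activity, spectrophotometric. DMSO = negative control/baseline; signal loss → cytotoxicity.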
# [17] = CCTE_Shafer_MEA_dev_correlation_coefficient_mean: CCTE's Neural Network Formation Assay for Mean Correlation Coefficient, Shafer Lab (AID 2284093);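 note: well mean pairwise spike train correlation integrated as AUC over recording days 5 to 12; potency fitted for loss of correlation relative to DMSO vehicle wells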
# Procedure, shortened: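 Rat cortical cultures, 1.5 x 10^5 cells/well, dosed from day 0 for 12 days. Spontaneous spikes recorded DIV 5/7/9/12; electrode-pair correlation coefficients averaged, AUC taken. Fit in loss direction vs DMSO.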
# [18] = UKN2_HCS_IMR90_neural_migration: University of Konstanz (UKN) Leist Lab Neural Crest Cell Migration Assay in human induced IMR90 Pluripotent Stem Cells (UKN2) (AID 2284204); conditions: actives raise or lower the signal
# Procedure, shortened: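 iPSC-derived IMR90 neural crest cells seeded around stoppers on PLO/laminin/fibronectin; migration started in N2-S medium with EGF/FGF, compounds added after 24 h for 24 h. Migration into cell-free area imaged after calcein-AM/Hoechst staining; bidirectional fit versus DMSO.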
# [19] = IUF_NPC1b_proliferation_BrdU_72hr: Leibniz Research Institute for Environmental Medicine (IUF) 72-hour Neural Progenitor Cell Bromodeoxyuridine (BrdU) Proliferation Assay (NPC1b) (AID 2284207)
# Procedure, shortened: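 BrdU luminescence ELISA quantified DNA synthesis over the last 16 h of a 72 h exposure, fitted against DMSO. Primary hNPC spheres from gestational week 16-19 cortex grown with EGF/FGF at 37C, pH 7.2-7.6.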
# [20] = IUF_NPC1a_proliferation_area_72hr: Leibniz Research Institute for Environmental Medicine (IUF) 72-hour Neural Progenitor Cell Proliferation Area Assay (NPC1a) (AID 2284208)
# Procedure, shortened: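 Measured in 3D suspension: each well held one primary hNPC sphere grown with EGF and FGF at pH 7.2-7.6. Compound stayed on for 72 h, then area was imaged; spheres lacking growth factors defined reduced proliferation.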
# [21] = IUF_NPC1_viability_72hr: Viability Assessment at 72 hours in the Leibniz Research Institute for Environmental Medicine (IUF) Neural Progenitor Cell Proliferation Assay (NPC1) (AID 2284209)
# Procedure, shortened: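 hNPC spheres, 1/well, EGF+FGF medium, 37C/5% CO2; dosed day 0, 72 h, no re-dosing. Resazurin reduction (alamar blue) fluorescence; DMSO = negative control/baseline; growth-factor-free wells as positive control.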
# [22] = CCTE_Mundy_HCI_Cortical_Synap_Neur_Matur_NeuriteSpotCountPerNeuriteLength: CCTE's Synaptogenesis and Neurite Maturation Assay in rat cortical cells for Neurite Spot Count per Neurite Length, Mundy Lab (AID 2284210)
# Procedure, shortened: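 Rat primary cortical cultures, AraC added at DIV 5 to suppress glia; chemical exposure from DIV 7 to DIV 12. Fixed cells stained for MAP2 and synaptophysin plus Hoechst; synaptophysin puncta per neurite length quantified by high-content imaging, relative to DMSO.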
# [23] = CCTE_Mundy_HCI_Cortical_Synap_Neur_Matur_BPCount: CCTE's Synaptogenesis and Neurite Maturation Assay in rat cortical cells for Branch Point Count, Mundy Lab (AID 2284211)
# Procedure, shortened: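 Rat primary cortical cultures, AraC added DIV 5; chemicals dosed DIV 7 through DIV 12. Fixed cells stained for MAP2, synaptophysin and Hoechst; neurite branch points counted by automated high-content imaging, fitted relative to DMSO.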
# [24] = CCTE_Mundy_HCI_Cortical_NOG_NeuriteCount: CCTE's Neurite Outgrowth Assay in rat cortical cells for Neurite Count, Mundy Lab (AID 2284212);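 note: cells fixed about two days after chemical exposure began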
# Procedure, shortened: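 Neurite number per cell from high-content imaging of betaIII-tubulin immunostaining, with Hoechst nuclear counterstain.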
# [25] = CCTE_Mundy_HCI_Cortical_Synap_Neur_Matur_NeuriteLength: CCTE's Synaptogenesis and Neurite Maturation Assay in rat cortical cells for Neurite Length, Mundy Lab (AID 2284214)
# Procedure, shortened: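 Rat cortical neurons, AraC at DIV 5; compound + media change DIV 7, end DIV 12 (288.33 h). Fix, MAP2/synaptophysin/Hoechst immunostain, automated HCI of neurite length vs DMSO.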
# [26] = CCTE_Mundy_HCI_Cortical_Synap_Neur_Matur_NeuriteSpotCountPerNeuron: CCTE's Synaptogenesis and Neurite Maturation Assay in rat cortical cells for Neurite Spot Count per Neuron Count, Mundy Lab (AID 2284215)
# Procedure, shortened: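 Developing rat cortical neurons, with glia suppressed by AraC, are exposed to chemicals from DIV 7 to DIV 12. Automated fluorescence imaging of MAP2-labelled neurites and synaptophysin puncta yields a count per neuron, normalised against DMSO wells.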
# [27] = CCTE_Mundy_HCI_Cortical_Synap_Neur_Matur_SynapseCount: CCTE's Synaptogenesis and Neurite Maturation Assay in rat cortical cells for Synapse Count, Mundy Lab (AID 2284218)
# Procedure, shortened: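 Primary rat cortical culture; AraC DIV 5 to arrest glia; compound + media change DIV 7; terminated DIV 12. PFA/Hoechst fix, anti-MAP2 + anti-synaptophysin immunostain; HCI synapse count/neuron; DMSO = baseline.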
# [28] = CCTE_Mundy_HCI_Cortical_Synap_Neur_Matur_NeuriteCount: CCTE's Synaptogenesis and Neurite Maturation Assay in rat cortical cells for Neurite Count, Mundy Lab (AID 2284222);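 note: exposure from day 7 to day 12 in vitro with readout at day 12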
# Procedure, shortened: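 Primary rat cortical cells were plated, treated with AraC at DIV 5, then exposed to chemicals from DIV 7 through DIV 12. After fixation and immunostaining for MAP2 and synaptophysin, imaging quantified neurites, with DMSO as the negative control.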
# [29] = CCTE_Mundy_HCI_Cortical_Synap_Neur_Matur_CellBodySpotCount: CCTE's Synaptogenesis and Neurite Maturation Assay in rat cortical cells for Cell Body Spot Count, Mundy Lab (AID 2284223)
# Procedure, shortened: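 Chemicals were applied to AraC-treated rat primary cortical cells at DIV 7 and measured at DIV 12. Fixed cells were labelled for MAP2, synaptophysin and nuclei, and high-content imaging gave cell body synaptophysin spot counts per neuron relative to DMSO.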
# [30] = CCTE_Mundy_HCI_hNP1_Pro_ResponderAvgInten: CCTE's Proliferation Assay in human neuroprogenitor cells, Mundy Lab (AID 2284224; active = hit-call score of the fitted dose curve at least 0.9, where 1 is the maximum;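 note: human neural progenitor cells hNP1 derived from WA09 embryonic stem cells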)
# Procedure, shortened: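 Proliferation read as average intensity of BrdU-positive cells, imaged at 26.25 h post-dosing: chemical exposure started after 40–44 h culture, BrdU during final 4 h, paraformaldehyde fixation. Positive-direction fit relative to DMSO.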
smiles,measurement,setting,value
C[C@@H]1CCO[C@H]2Cn3cc(C(=O)NCc4ccc(F)cc4F)c(=O)c(O)c3C(=O)N12,AC50,[1],2.57 µM (active)
same,AC50,[2],1.64 µM (active)
same,AC50,[3],1.46 µM (active)
same,AC50,[4],1.67 µM (active)
same,AC50,[5],1.65 µM (active)
same,AC50,[6],1.8 µM (active)
same,outcome,[7],inactive
same,AC50,[8],1.74 µM (active)
same,outcome,[9],inactive
same,AC50,[10],1.54 µM (active)
same,AC50,[11],1.11 µM (active)
same,AC50,[12],0.901 µM (active)
same,outcome,[13],inactive
same,AC50,[14],0.983 µM (active)
same,AC50,[15],0.691 µM (active)
same,AC50,[16],1.07 µM (active)
same,AC50,[17],1.52 µM (active)
same,outcome,[18],inactive
same,outcome,[19],inactive
same,outcome,[20],inactive
same,outcome,[21],inactive
same,AC50,[22],7.38 µM (active)
same,AC50,[23],1.14 µM (active)
same,outcome,[24],inactive
same,outcome,[25],inactive
same,AC50,[26],3.63 µM (active)
same,AC50,[27],3.05 µM (active)
same,outcome,[28],inactive
same,outcome,[29],inactive
same,AC50,[30],15.6 µM (active)

# — PubChem BioAssay (EPA / NIEHS)
